Only a selection was taken, and hits are over-represented in it overall.
HTT ATP protect – Huntington cell model cytoprotection by ATP luminescence; PC12 HTT-Q103 induced, cytoprotection, ATP luminescence, 40 h; Potency, µM (titrated, usually from 56.4 µM), hits mostly activators; actives 0.14% (n = 230,000); also: nearly all actives have a fitted effect of over 45% in size
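Compounds were screened for protection of PC12 cells against cell death after tebufenozide induction (100 nM final) of mutant Huntingtin exon 1 (Q103) fused to GFP.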
PNC assembly inh – perinucleolar compartment assembly inhibition; PC3M PTB-GFP, PNC prevalence imaging, 16 h; active compounds read low; activity change (PNC), negative = inhibition, % at 10 µM; actives 3.1% (n = 140,000); AID 2417;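 active = readout at or below -70, meaning at least 70% loss of cells showing the perinucleolar compartment, a nuclear body marking cancer cells; inconclusive = readout between -30 and a set limit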
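Compounds are pinned in duplicate onto adhered PC3M cells stably expressing GFP-tagged PTB and incubated 16 h at 37 C. Cells are then fixed, nuclei stained with Hoechst, and PNC-positive cells counted.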
HttQ103 aggreg – reduces HttQ103-GFP aggregates in PC12 cells. Potency, µM (titrated, usually from 46.1 µM), hits mostly inhibitors. actives 1.1% (n = 220,000). PC12 HttQ103-GFP aggregates, Acumen cytometry, 40 h; also: nearly all actives have a fitted effect of over 60% in size
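PC12 cells with ecdysone-inducible HTT exon1 Q103-GFP, induced by 100 nM tebufenozide, given compounds in a concentration series. GFP aggregates (1–25 um, 6 SD above background) counted in lysates by laser-scanning cytometry, 488 nm excitation.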
A number is an active result; . = inactive; ? = inconclusive; / = not tested or not shown; [ ] = dose if it differs, or a comment. Unless noted, calls follow the shape of the dose curve; as a rule, active = well fitted curve in the direction sought with a large enough effect; inconclusive = small, poorly fitted or top-dose-only effect, or another doubt; inactive = no such curve, though single readings can be large; an effect the other way counts as inactive or inconclusive.

SMILES	HTT ATP protect	PNC assembly inh	HttQ103 aggreg
Cn1c(=O)cc(SCC(=O)N2CCN(c3ccccc3)CC2)c2ccccc21	.	.	.
COc1ccc(/C(N)=N/OC(=O)Cc2ccc(C)cc2)cc1	.[10 µM]	.	.
CC(=O)OC[C@H]1O[C@@H](Sc2cccc3cccnc23)[C@H](OC(C)=O)[C@@H](OC(C)=O)[C@H]1OC(C)=O	.[10 µM]	.	.
CCCNC(=O)CN(c1ccc(F)cc1)S(=O)(=O)c1ccc2c(c1)OCCO2	.	.	.
CCCCN1C(=O)/C(=C/C=C2\SCCN2C)SC1=S	.	/	?
COc1ccc(Cl)cc1NC(=O)NC(C)C	.	/	.
O=C(c1ccco1)N1CCN(C(=O)c2ccccc2Oc2ccccc2)CC1	.	-112	.
Cc1cc(NC(=O)c2cc(-c3cccs3)on2)no1	.	.	7.1µM
Cc1cc(=O)oc2cc(OCC(=O)N3CC(C)OC(C)C3)ccc12 (centres undefined)	.	.	.[9.22 µM]
N#CCCCS(=O)(=O)c1nnnn1-c1ccc(F)cc1Br	7.1µM	/	/
Clc1ccccc1-c1ccc2ncnc(NCc3cccnc3)c2c1	.	/	/
Cn1nc(-c2ccccc2)c(C(=O)NCC(=O)O)c1Cl	?	/	.
Cc1sc2nc(C(C)C)nc(SCC(=O)N3c4ccccc4CC3C)c2c1C (centres undefined)	.[10 µM]	-97	.
O=C(Oc1ccc(OC(=O)N2CCCCC2)cc1)N1CCCCC1	.[10 µM]	/	.[9.22 µM]
Cc1cccc(CSCC(=O)NCc2ccc(S(N)(=O)=O)cc2)c1	.	/	.
CN(C)c1ccc(-c2nnc(-c3ccc(S(=O)(=O)C(F)F)cc3)o2)cc1	.	?	.
COc1ccc2c(c1OC)C(=O)N(c1cccc(C)c1)C2=O	.	.	.
Cc1cc(NS(=O)(=O)c2ccc(NC(=O)CN3C(=O)c4ccccc4C3=O)cc2)nc(C)n1	.	.	.
CCOc1cccc(-c2nnc3sc(-c4cccs4)nn23)c1	.	-127	.
COC(=O)Nc1nc(-c2ccc(F)cc2)c(C)s1	/	/	.
CC(=O)Nc1ccc(S(=O)(=O)Nc2nnc(CC(C)(C)C)s2)cc1	.[10 µM]	/	.[9.22 µM]
Cc1c(C(=O)OCc2ccccc2)[nH]c2c1C(=O)CC(c1ccco1)C2 (centres undefined)	.	-82.0	.
Cc1[nH]c2c(C)ccc(C)c2c1CC(=O)O	.[10 µM]	/	/
COc1ccc2cc3c(N)nn(C(=O)c4ccccc4[N+](=O)[O-])c3nc2c1	.[10 µM]	.	?
C#CCNC(=O)C1=C[C@@H](C2CCCCC2)[C@H](CCCO)[C@@H](OCC)O1	.[10 µM]	/	.[9.22 µM]
SMILES	HTT ATP protect	PNC assembly inh	HttQ103 aggreg
CCCCN(CCCC)C(=O)C[n+]1cccc(/C=N/O)c1	.	/	.
CCOC(=O)C1=C(C)NC(C)=C(C(=O)OCC)C1C(=O)OCC(=O)N1CCc2ccccc21	.[10 µM]	-99	.
COc1ccc(S(=O)(=O)N2c3cc(Cl)ccc3Oc3nc4ccccc4nc32)cc1	.[10 µM]	-100.0	.
O=C(NCc1ccco1)c1cccc(S(=O)(=O)N2CCOCC2)c1	.	?	.
Cn1cc(Cl)c(C(=O)NNC(=S)NC2CCCCC2)n1	/	-109.0	.
CN(C1CCCCC1)S(=O)(=O)c1ccc(NC(=O)c2ccc(Br)o2)cc1	.[10 µM]	.	22µM
COCCn1c(SCC#N)nnc1-c1ccc(OC)cc1	.[10 µM]	-100	.
COc1ccc(N(CC(=O)N2CCCCCC2)S(=O)(=O)c2c(C)[nH]c(=O)[nH]c2=O)cc1	.	.	.
CC(C)=CCN1CCN(Cc2cn[nH]c2C2CCCCC2)CC1CCO (centres undefined)	.	/	.
Brc1ccc(C2=N[C@@H](Cc3ccccc3)CO2)cc1	.	/	/
CCOCC(=O)Nc1cc(C(=O)NCCC(C)C)ccc1Cl	.[10 µM]	/	.[9.22 µM]
S=C(NCc1cccc(Cl)c1)NC1CCCCC1	/	-109.0	.
CCN(CC(=O)N(CC(C)C)c1c(N)n(CC(C)C)c(=O)[nH]c1=O)Cc1nc2ccccc2c(=O)[nH]1	.[10 µM]	/	.[9.22 µM]
O=C(O)c1ccc(CSc2nnnn2C2CCCCC2)cc1	.[10 µM]	?	.
CC(C)c1ccc(S(=O)(=O)N2CCN(C(=S)NCc3ccco3)CC2)cc1	.[10 µM]	.	.
COc1ccc(-c2cc(C(=O)N/N=C/c3ccc4c(c3)OCO4)c3ccccc3n2)c(OC)c1	.	.	.
O=C(O)c1ccccc1C(=O)N(Cc1ccccc1)Cc1ccccc1	.	.	.
Cc1cc(C)nc(Sc2ncnc(N)c2[N+](=O)[O-])n1	.[10 µM]	/	10µM
Clc1nc(CN2CCOCC2)nc2sc3c(c12)CCC3	.	/	.
CN1CC(=O)N2C(Cc3c([nH]c4ccccc34)[C@H]2c2ccc3c(c2)OCO3)C1=O (some centres undefined)	.	/	.
CNC(=O)CSc1nnc(SCCC(=O)O)s1	.[10 µM]	.	.
Cc1ccc(N(CC(=O)N2CC(=O)Nc3ccccc32)S(=O)(=O)c2ccc3c(c2)OCCO3)cc1	.[10 µM]	-100.0	.
O=C(Nc1sc2c(c1-c1nc3ccccc3[nH]1)CCCC2)C1CCCC1	.	?	.
COc1ccc(NC(=O)c2oc3cc(C)c(C)cc3c2C)c(OC)c1	.[0.074 µM]	.	.
OC(COc1ccc2cc(Br)ccc2c1)CN1CCCC1 (centres undefined)	.[0.074 µM]	.	.
SMILES	HTT ATP protect	PNC assembly inh	HttQ103 aggreg
O=C(Cn1ncc2c(=O)oc3ccccc3c21)NCc1cccnc1	.	/	.
CCOC(=O)N1CCC(N2C(=O)c3ccccc3C2Nc2cccnc2)CC1 (centres undefined)	.	-85.7	.
CCOP(=O)(OCC)C(NC(=O)Nc1cccc(Cl)c1)C(N)=O (centres undefined)	.[10 µM]	.	.
CCOc1ccc(C(=O)CCNC(Cc2cnc[nH]2)C(=O)O)cc1 (centres undefined)	.	.	.
CC(=O)Nc1sc2c(c1C(c1ccc(F)cc1)N1CCOCC1)CCCC2 (centres undefined)	.	.	.
Cc1nn(CCc2nn[nH]n2)c2nc(C(F)(F)F)cc(C(F)(F)F)c12	.[4.97 µM]	-84	.
CS(=O)(=O)Nc1ccc(C(=O)NCCc2ccccc2)cc1	.[1.9 µM]	.	.
CCc1ccc(OCC(=O)NCCN(C)C)c(Br)c1	.	.	.
CC(C)c1nnc(NC(=O)C2CCCCC2)s1	.[10 µM]	-117.9	.
Cc1ccc(C(=O)CC2(O)C(=O)Nc3ccccc32)s1 (centres undefined)	.[10 µM]	.	.
Cc1cc(NC(=O)CSc2nc(-c3cccs3)cc(C(F)(F)F)n2)no1	.[10 µM]	-97	.
O=C(NCCC(=O)N1CCOCCOCCOCCOCC1)OCc1ccccc1	.[10 µM]	/	.[9.22 µM]
Cc1ccc(NC(=S)NCCC2=CCCCC2)cc1	.	/	13µM
O=S(=O)(c1ccc(Cl)cc1)n1ccc2cccnc21	.[10 µM]	-100.0	.
CCOC(=O)CCNC(=O)Nc1ccc2nc(C)n(Cc3ccc(Cl)cc3)c(=O)c2c1	.	.	.
O=C1CC(C(=O)N2CCN(c3ccc(F)cc3)CC2)CN1CCc1ccccc1 (centres undefined)	.	.	.
COc1ccc2nc(NC(=O)CSc3nnc(-c4ccoc4C)n3C)sc2c1	.[10 µM]	?	.
O=C1c2ccccc2C(=O)C12OC2c1ccc(Cl)cc1 (centres undefined)	.[10 µM]	.	32µM
N#Cc1ccccc1OC[C@H](O)CNCCNC(=O)Nc1ccccc1	31.6µM	/	/
CC(=O)Nc1sc2c(c1C(c1ccc(Cl)cc1)N1CCOCC1)CCCC2 (centres undefined)	.	-106	.[9.22 µM]
